# Rows were chosen to be rich in hits. Some 1.2% of all compounds tested hit in one or more screens of this group.
# Avidin bead fluor – avidin bead compound fluorescence profile | Avidin beads, compound fluorescence 488/530 nm, flow cytometry; hits give high values | AID 1775 | fluorescence (KMESF) at 10 µM | 220,000 tested, 0.38% active; in the data active = fluorescence above about 47
# GSH fluor – compound fluoresces at 488/530 nm on GSH beads; GSH beads flow cytometry, compound fluorescence 488/530 nm; hits give high values; 190,000 tested, 0.25% active; fluorescence (KMESF) at 10 µM; in the data active = fluorescence above about 89;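 also: glutathione beads carrying GST-tagged Bcl family fusion proteins plus one bare bead set; values are compound well signal with DMSO vehicle wells as background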
# RGS8-Gao – human RGS8-Galphao interaction regulation. multiplexed bead flow cytometry, RGS8-Galphao binding; actives lie on both sides. response (percent of control binding), % at 10 µM. 220,000 tested, 0.34% active; in the data active = response below about 60% or above about 140%; inactive = in between;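 also: Galphao activated as the GDP aluminium fluoride complex binding bead-coupled RGS8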
# Target sequence (P09471 whole entry, looked up): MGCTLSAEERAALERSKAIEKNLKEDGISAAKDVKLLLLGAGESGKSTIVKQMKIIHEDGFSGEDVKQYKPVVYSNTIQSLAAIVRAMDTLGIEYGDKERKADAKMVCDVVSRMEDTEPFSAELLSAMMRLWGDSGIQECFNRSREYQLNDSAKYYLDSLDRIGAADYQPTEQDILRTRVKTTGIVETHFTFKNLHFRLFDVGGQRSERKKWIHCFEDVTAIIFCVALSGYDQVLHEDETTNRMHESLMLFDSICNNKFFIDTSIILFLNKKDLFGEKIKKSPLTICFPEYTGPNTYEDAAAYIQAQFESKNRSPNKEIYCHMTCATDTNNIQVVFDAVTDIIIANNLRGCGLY
# RGS16-Gao HTS – RGS16-Galphao interaction regulator (human); O15492+P09471; bead-based flow cytometry RGS16-Galphao binding, fluorescence; actives lie on both sides; binding response (% of control), % at 10 µM; 220,000 tested, 0.38% active;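 also: Galphao activated by GDP with aluminum fluoride before binding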
# Target sequence (O15492 whole entry, looked up): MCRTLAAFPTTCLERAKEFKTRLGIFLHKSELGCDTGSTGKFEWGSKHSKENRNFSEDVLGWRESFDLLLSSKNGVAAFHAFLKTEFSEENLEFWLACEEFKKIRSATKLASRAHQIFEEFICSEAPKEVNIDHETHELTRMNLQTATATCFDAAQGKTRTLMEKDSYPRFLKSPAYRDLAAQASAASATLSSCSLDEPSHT
# Target sequence (P09471 whole entry, looked up): as the sequence (P09471 whole entry, looked up) above
# RGS4-Gao reg – modulates binding of RGS4 to human Galphao | P09471 | Multiplexed bead flow cytometry; actives lie on both sides | binding response (% of control), % at 10 µM | 220,000 tested, 0.33% active; in the data active = binding response below about 49% or above about 150%; inactive = in between;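 also: fluorescent Galphao activated with aluminum fluoride binding bead-coupled RGS4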
# RGS7-Gao reg – modulates binding of RGS7 to human Galphao; 220,000 tested, 0.35% active; binding response (% of control), % at 10 µM; AID 1439; P09471; Multiplexed bead flow cytometry; actives lie on both sides; in the data active = binding response below about 49% or above about 150%; inconclusive = no clear call, values can overlap the other calls; inactive = in between;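 also: fluorescent Galphao held in activated GDP-AlF4 state binding bead-coupled RGS7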
# RGS4-Gao HTS – modulates binding between human RGS4 and Galphao; 1,600 tested, 99% active; multiplexed bead flow cytometry, RGS–Galpha-o binding; AID 1504; shares compounds with RGS16-Gao HTS; RGS4–Galpha-o binding response, % at 10 µM;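 also: fluorescently labeled Galpha-o bound to GDP with aluminium fluoride binding biotinylated RGS beads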
# Biotin-avidin – counter-screen: compounds disrupting biotin binding to avidin beads. shares compounds with RGS16-Gao HTS. streptavidin beads, fluorescein-biotin binding, flow cytometry. inhibition, % at 10 µM. 1,700 tested, under 10 active. AID 1783;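 active = inhibition above 50%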;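 also: median green fluorescence of gated singlet beads compared with DMSO control wells; 0% = DMSO wells and 100% = complete loss of bead fluorescence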
# RGS8-Gao single – confirmation of regulators of human RGS8-Galphao interaction; shares compounds with RGS16-Gao HTS; bead-based flow cytometry RGS8-Galphao binding, fluorescence; actives lie on both sides; binding response (% of control), % at 10 µM; 1,700 tested, 3% active; in the data active = binding response below about 72% or above about 130%; inactive = in between;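 also: Galphao activated as GDP AlF4 complex before binding bead RGS8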
# RGS7-Gao confirm – RGS7-Galphao interaction regulation, single point confirmation. 1,700 tested, 7.8% active. shares compounds with RGS16-Gao HTS. response (percent of control binding), % at 10 µM. bead-based flow cytometry RGS7-Galphao binding; actives lie on both sides. AID 1837; in the data active = response below about 75% or above about 130%; inactive = in between;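 also: fluorescent Galphao activated with GDP and aluminum fluoride binding bead-coupled RGS7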
# RGS16-Gao conf – RGS16-Galphao interaction regulation, single point confirmation; shares compounds with RGS16-Gao HTS; bead-based flow cytometry, RGS16-Galphao binding; actives lie on both sides; 1,700 tested, 4% active; response (% of control binding), % at 10 µM; in the data active = response below about 74% or above about 130%; inactive = in between;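 also: Galphao activated as the GDP aluminium fluoride complex binding bead-coupled RGS16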
# RGS4-Gao single – confirmation of regulators of human RGS4-Galphao interaction. shares compounds with RGS16-Gao HTS. binding response (% of control), % at 10 µM. RGS4-Galphao binding, multiplexed bead flow cytometry; actives lie on both sides. 1,700 tested, 4% active; in the data active = binding response below about 74% or above about 130%; inactive = in between
# RGS19-Gao conf – confirmation of regulators of human RGS19-Galphao interaction; shares compounds with RGS16-Gao HTS; bead-based flow cytometry RGS19-Galphao binding; actives lie on both sides; response (percent of control binding), % at 10 µM; 1,700 tested, 5% active; in the data active = response below about 50% or above about 160%; inactive = in between;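 also: 100% = no compound control and 0% = blank background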
# Numbers without * were called inactive; ? = inconclusive; . = no result shown; [ ] = remark or other dose. Unless noted, no rule for the calls is given here.
SMILES,Avidin bead fluor,GSH fluor,RGS8-Gao,RGS16-Gao HTS,RGS4-Gao reg,RGS7-Gao reg,RGS4-Gao HTS,Biotin-avidin,RGS8-Gao single,RGS7-Gao confirm,RGS16-Gao conf,RGS4-Gao single,RGS19-Gao conf
COC(=O)c1cc(NC(=O)CN2C(=O)CSC2=O)ccc1Cl,15,11,97.0,111.1,104.9,109.0,.,.,.,.,.,.,.
C#CCSc1nnc(-c2ccccc2)c(=O)[nH]1,1,13,12.8*,10.3*,21.0*,17.0*,.,-1.7,101.3,89.9,99.0,97.0,80.2
COC(=O)CCC(=O)Nc1sc(C)c(C)c1C(N)=O,.,44,.,.,.,.,.,0.0,82.1,72.6*,69.7*,69.4*,44.1*
CN(C)C(=O)CSc1nc2ccccc2c(=O)[nH]1,165*,24,96.5,109.1,127.0,276.7*[activator],127.0*,1.4,101.6,94.7,105.1,100.5,101.5
CCOC(=O)c1oc2cccc(OCC(O)CNC(C)C)c2c1C (stereo not drawn),127*,31,125.4,231.3*[activator],204.4*[activator],183.7*[activator],.,2.2,98.9,92.8,93.3,93.5,96.2
O=c1cc(C(F)(F)F)[nH]c2c(OC(F)(F)F)cccc12,3,.,101.0,100.9,102.8,?,.,.,.,.,.,.,.
Cc1cc(NC(=O)Nc2cc(C)nn2-c2ccccc2)n(-c2ccccc2)n1,19,37,100.2,104.8,102.3,100.6,.,.,.,.,.,.,.
CC(=O)Oc1ccccc1N1C(=O)c2ccc(C(=O)O)cc2C1=O,3,45,91.0,32.9,96.2,93.8,.,.,.,.,.,.,.
Cc1ccc(C2=NN=C(NC(=O)C(F)(F)F)SC2)cc1,10,10,100.2,101.9,100.5,100.7,.,.,.,.,.,.,.
COCC1CCCCN1Cc1cn(-c2ccccc2)nc1-c1ccc2c(c1)OCO2 (stereo not drawn),69*,11,104.0,112.7,116.0,182.2*[activator],116.0*,-0.3,99.8,94.8,97.2,97.8,76.2
Cc1ccc(C(=O)Nc2nc(COc3ccccc3)cs2)s1,.,44,.,.,.,.,.,-1.0,103.7,99.6,101.3,103.6,107.1
O=C1c2ccccc2C(=O)N1CCCCN(C(=O)c1ccc([N+](=O)[O-])cc1)c1ccc(Cl)cc1,11,25,97.8,91.9,92.7,94.0,.,.,.,.,.,.,.
COCCn1c(C)cc(C(=O)COC(=O)c2ccc3ncsc3c2)c1C,5,10,47.2*,-52.9*,-46.2*,14.7*,.,1.2,94.1,97.5,84.9,81.3,127.7
O=C(NCCN1CCN(S(=O)(=O)c2ccc([N+](=O)[O-])cc2)CC1)C(=O)Nc1ccccc1,152*,25,89.3,86.8,130.9,221.4*[activator],130.9*,-1.6,99.1,102.2,101.4,99.7,106.6
Cc1ccc(OCCn2nc3ccccc3n2)c(C)c1,154*,8,96.4,107.1,121.3,191.5*[activator],121.3*,0.4,100.9,105.1,105.7,106.1,88.3
COC(=O)c1ccccc1NC(=O)/C=C/C(=O)O,8,13,86.3,34.5*,86.6,96.1,86.6*,-1.6,100.6,102.3,101.1,100.9,93.6
NC(N)=NC(N)=Nc1ccc(SC(F)(F)F)cc1,2,11,71.6,15.8*,100.9,96.7,100.9*,-0.5,100.7,99.5,102.2,99.5,100.0
Cc1ccc(NC(=O)Nc2cnccn2)cc1Cl,17,12,104.4,99.6,101.8,104.8,.,.,.,.,.,.,.
NC(=O)CSc1nnc(-c2ccncc2)n1-c1ccc(Cl)cc1,5,23,86.4,48.6,90.2,93.7,.,.,.,.,.,.,.
CC1=C(C(=O)OCC(C)C)C(c2cccc(F)c2)N2C(=O)C(C)SC2=N1 (stereo not drawn),10,12,104.8,104.8,102.0,100.8,.,.,.,.,.,.,.
CC1CCCC(NC(=O)COC(=O)c2sc3ccccc3c2Cl)C1C (stereo not drawn),-5,11,9.4*,0.2*,4.5*,-6.9*,.,-0.8,99.0,96.4,100.1,100.3,97.5
O=C(CCC(=O)OCc1ccc(Cl)cc1)Nc1cccc([N+](=O)[O-])c1,2,21,58.4*,44.2,50.9,46.1*,50.9*,.,.,.,.,.,.
CCN1CCCC1CNCc1cccc(OC)c1OCc1ccc(F)cc1 (stereo not drawn),2,10,77.2,19.9*,90.6,95.5,90.6*,1.0,104.3,99.5,103.7,103.8,100.1
O=C1/C(=C/c2cccnc2)SC(=S)N1c1ccc(F)cc1,15,3,116.2,177.5*[activator],108.8,108.2,108.8*,-1.2,101.7,103.4,101.1,101.8,97.7
O=C(CCC1CCCN(C(=O)c2cncs2)C1)NCc1ccc(F)c(F)c1 (stereo not drawn),220*,13,94.7,119.1,108.8,231.3*[activator],108.8*,-1.1,101.4,97.2,100.2,100.7,82.8
SMILES,Avidin bead fluor,GSH fluor,RGS8-Gao,RGS16-Gao HTS,RGS4-Gao reg,RGS7-Gao reg,RGS4-Gao HTS,Biotin-avidin,RGS8-Gao single,RGS7-Gao confirm,RGS16-Gao conf,RGS4-Gao single,RGS19-Gao conf
CC1CCN(S(=O)(=O)c2ccc(S(=O)(=O)NCc3ccccc3)cc2)CC1,4,44,100.9,103.1,93.0,97.0,.,.,.,.,.,.,.
COCCN(C(=O)CSc1nnc(Nc2ccccc2F)s1)c1c(N)n(Cc2ccccc2)c(=O)[nH]c1=O,4,67,90.8,70.7,93.8,95.5,.,.,.,.,.,.,.
O=C(Nc1cccc(C(F)(F)F)c1)Oc1ccc(Cl)c2cccnc12,0,.,54.6*,30.7,26.2*,?,.,0.2,100.5,99.9,98.3,99.5,96.0
O=C(CSc1ccc2ccccc2n1)NCc1ccc2c(c1)OCO2,0,11,14.0*,10.6*,20.5*,?,.,-3.6,102.6,106.5,105.6,102.5,101.4
O=C(COc1ccccc1)NC(=S)Nc1ccc(Br)cn1,6,.,104,103,100,?,.,.,.,.,.,.,.
O=c1/c(=C/c2ccccn2)sc2n1CN(c1ccccc1)CN=2,3,3,100.5,51.8,88.1,92.4,.,.,.,.,.,.,.
